{"source": "PubChem BioAssay (NCATS)", "note": "Results filed as inconclusive are left out. Entries that show only a call come without a potency. A number with no mark means an inactive call. Activity calls are given as the source filed them. The call rests on the fitted dose curve; in most records, active means well fitted curve in the direction sought with a large enough effect; inconclusive means small, poorly fitted or top-dose-only effect, or another doubt; inactive means no such curve, though single readings can be large; an effect the other way counts as inactive or inconclusive."}
{"experiment": "qHTS of pediatric cancer cell lines to identify multiple opportunities for drug repurposing: Primary screen for MG 63 (6-TG R) cells (AID 1347105); further: nearly all actives have a fitted effect of over 50% in size", "details": "MG 63 (6-TG R) viability, CellTiter-Glo, 48 h; series mostly up to 46 µM", "procedure,_shortened": "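Plated cells (500-1,000 per well, growth media) were allowed to settle for 5 hours, treated with compound dilutions for 48 hours, then lysed with CellTiter-Glo for 15 min at room temperature before luminescence reading.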"}
{"smiles": "CN1C(=O)CC[C@H]1c1cccnc1", "Potency": "inactive"}
{"smiles": "CN(C)CCCN1c2ccccc2Sc2ccccc21", "Potency": "inactive"}
{"smiles": "CCCN(CCC)C(=O)C(CCC(=O)O)NC(=O)c1ccccc1", "note": "(configuration not stated)", "Potency": "inactive"}
{"smiles": "Cc1nc2sccn2c(=O)c1CCN1CCC(=C(c2ccc(F)cc2)c2ccc(F)cc2)CC1", "Potency": "inactive"}
{"smiles": "Brc1c(NC2=NCCN2)ccc2nccnc12", "Potency": "inactive"}
{"smiles": "CC(C)(C)NCC(O)c1cc(O)cc(O)c1", "note": "(configuration not stated)", "Potency": "inactive"}
{"smiles": "COCCc1ccc(OCC(O)CNC(C)C)cc1", "note": "(configuration not stated)", "Potency": "inactive"}
{"smiles": "CN(C)CC[C@@H](c1ccc(Br)cc1)c1ccccn1", "Potency": "inactive"}
{"smiles": "C[C@]12CCC(=O)C=C1CC[C@@H]1[C@@H]2C(=O)C[C@@]2(C)[C@H]1CC[C@]2(O)C(=O)CO", "Potency": "inactive"}
{"smiles": "OC(CCN1CCCCC1)(c1ccccc1)C1CCCCC1", "note": "(configuration not stated)", "Potency": "inactive"}
{"smiles": "C[N+](C)(C)CCCCCCCCCC[N+](C)(C)C", "Potency": "inactive"}
{"smiles": "COc1ccc2c(c1OC)C(=O)O[C@@H]2[C@H]1c2c(cc3c(c2OC)OCO3)CCN1C", "Potency": "inactive"}
{"smiles": "CCCN1C[C@H](CSC)C[C@@H]2c3cccc4[nH]cc(c34)C[C@H]21", "Potency": "inactive"}
{"smiles": "CC(=O)OCC1=C(C(=O)O)N2C(=O)[C@@H](NC(=O)Cc3cccs3)[C@H]2SC1", "Potency": "inactive"}
{"smiles": "NC(Cc1ccc(Cl)cc1)C(=O)O", "note": "(configuration not stated)", "activity change, negative = cytotoxic": "9.57% [at 0.597 µM]"}
{"smiles": "CCN(CC)CC(=O)Nc1c(C)cccc1C", "Potency": "inactive"}
{"smiles": "Cc1cc(C)c(/C=C2\\C(=O)Nc3ccccc32)[nH]1", "Potency": "inactive"}
{"smiles": "CCN(CC)CCNC(=O)c1cc(S(C)(=O)=O)ccc1OC", "Potency": "inactive"}
{"smiles": "CC(N=C(NC#N)Nc1ccncc1)C(C)(C)C", "note": "(configuration not stated)", "Potency": "inactive"}
{"smiles": "O=C(O)CP(=O)(O)O", "Potency": "inactive"}
{"smiles": "CC[N+](C)(C)c1cccc(O)c1", "Potency": "inactive"}
{"smiles": "CC(=O)Oc1cc(C(C)C)c(OCCN(C)C)cc1C", "Potency": "inactive"}
{"smiles": "C[C@@H](O)[C@H]1C(=O)N2C(C(=O)O)=C(SCCN=CN)C[C@H]12", "Potency": "inactive"}
{"smiles": "CSc1ccc(C(=O)c2[nH]c(=O)[nH]c2C)cc1", "Potency": "inactive"}
{"smiles": "O=C1CC2(CCCC2)CC(=O)N1CCCCN1CCN(c2ncccn2)CC1", "Potency": "inactive"}
{"smiles": "NC(=O)c1cn(Cc2c(F)cccc2F)nn1", "Potency": "inactive"}
{"smiles": "CC(C(=O)O)c1ccc(CC2CCCC2=O)cc1", "note": "(configuration not stated)", "Potency": "inactive"}
{"smiles": "CC(=O)[C@@]1(O)CC[C@H]2[C@@H]3CCC4=CC(=O)CC[C@]4(C)[C@H]3CC[C@@]21C", "Potency": "inactive"}
{"smiles": "Cc1cccc(C)c1NC(=O)C(C)N", "note": "(configuration not stated)", "Potency": "inactive"}
{"smiles": "NC1=NCC2c3ccccc3Cc3ccccc3N12", "note": "(configuration not stated)", "Potency": "inactive"}
{"smiles": "CN(C)[C@@H]1C(=O)C(C(N)=O)=C(O)[C@@]2(O)C(=O)C3=C(O)c4c(O)ccc(Cl)c4[C@@H](O)[C@H]3C[C@@H]12", "Potency": "inactive"}
{"smiles": "CCCCOCCOCCOCc1cc2c(cc1CCC)OCO2", "Potency": "inactive"}
{"smiles": "CCCOc1ccccc1-c1nc2n[nH]nc2c(=O)[nH]1", "Potency": "inactive"}
{"smiles": "CCCN(CCC)CCc1cccc2c1CC(=O)N2", "Potency": "inactive"}
{"smiles": "Cc1scc2c1N(C(=O)CN1CCN(C)CC1)c1ccccc1NC2=O", "Potency": "inactive"}
{"smiles": "CCCCNc1c(C(=O)OCC)c(C)nc2c1cnn2CC", "Potency": "inactive"}
{"experiment": "qHTS of pediatric cancer cell lines to identify multiple opportunities for drug repurposing: Primary screen for control Hh wild type fibroblast cells (AID 1347106);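 further: a drop in luminescence marks cytotoxicity and a rise apparent proliferation; nearly all actives have a fitted effect of over 55% in size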", "details": "Hh wild-type fibroblast viability, CellTiter-Glo luminescence, 48 h; series mostly up to 46 µM", "procedure,_shortened": "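Cells (500-1,000/well) in growth media were settled 5 h at 37 degrees C, then given compounds for 48 h. Viability was read as CellTiter-Glo luminescence. Primary runs used MIPE at 11 points (0.78 nM-46 µM) and NPC at 8 points (0.59 nM-46 µM); follow-ups used 11 points.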"}
{"smiles": "CN1C(=O)CC[C@H]1c1cccnc1", "outcome": "inactive"}
{"smiles": "CN(C)CCCN1c2ccccc2Sc2ccccc21", "outcome": "inactive"}
{"smiles": "CCCN(CCC)C(=O)C(CCC(=O)O)NC(=O)c1ccccc1", "note": "(configuration not stated)", "outcome": "inactive"}
{"smiles": "Cc1nc2sccn2c(=O)c1CCN1CCC(=C(c2ccc(F)cc2)c2ccc(F)cc2)CC1", "outcome": "inactive"}
{"smiles": "Brc1c(NC2=NCCN2)ccc2nccnc12", "outcome": "inactive"}
{"smiles": "CC(C)(C)NCC(O)c1cc(O)cc(O)c1", "note": "(configuration not stated)", "outcome": "inactive"}
{"smiles": "COCCc1ccc(OCC(O)CNC(C)C)cc1", "note": "(configuration not stated)", "outcome": "inactive"}
{"smiles": "CN(C)CC[C@@H](c1ccc(Br)cc1)c1ccccn1", "outcome": "inactive"}
{"smiles": "C[C@]12CCC(=O)C=C1CC[C@@H]1[C@@H]2C(=O)C[C@@]2(C)[C@H]1CC[C@]2(O)C(=O)CO", "outcome": "inactive"}
{"smiles": "OC(CCN1CCCCC1)(c1ccccc1)C1CCCCC1", "note": "(configuration not stated)", "outcome": "inactive"}
{"smiles": "C[N+](C)(C)CCCCCCCCCC[N+](C)(C)C", "outcome": "inactive"}
{"smiles": "COc1ccc2c(c1OC)C(=O)O[C@@H]2[C@H]1c2c(cc3c(c2OC)OCO3)CCN1C", "outcome": "inactive"}
{"smiles": "CCCN1C[C@H](CSC)C[C@@H]2c3cccc4[nH]cc(c34)C[C@H]21", "outcome": "inactive"}
{"smiles": "CC(=O)OCC1=C(C(=O)O)N2C(=O)[C@@H](NC(=O)Cc3cccs3)[C@H]2SC1", "outcome": "inactive"}
{"smiles": "NC(Cc1ccc(Cl)cc1)C(=O)O", "note": "(configuration not stated)", "activity change, negative = cytotoxic": "6.18% [at 0.597 µM]"}
{"smiles": "CCN(CC)CC(=O)Nc1c(C)cccc1C", "outcome": "inactive"}
{"smiles": "Cc1cc(C)c(/C=C2\\C(=O)Nc3ccccc32)[nH]1", "outcome": "inactive"}
{"smiles": "CCN(CC)CCNC(=O)c1cc(S(C)(=O)=O)ccc1OC", "outcome": "inactive"}
{"smiles": "CC(N=C(NC#N)Nc1ccncc1)C(C)(C)C", "note": "(configuration not stated)", "outcome": "inactive"}
{"smiles": "O=C(O)CP(=O)(O)O", "outcome": "inactive"}
{"smiles": "CC[N+](C)(C)c1cccc(O)c1", "outcome": "inactive"}
{"smiles": "CC(=O)Oc1cc(C(C)C)c(OCCN(C)C)cc1C", "outcome": "inactive"}
{"smiles": "C[C@@H](O)[C@H]1C(=O)N2C(C(=O)O)=C(SCCN=CN)C[C@H]12", "outcome": "inactive"}
{"smiles": "CSc1ccc(C(=O)c2[nH]c(=O)[nH]c2C)cc1", "outcome": "inactive"}
{"smiles": "O=C1CC2(CCCC2)CC(=O)N1CCCCN1CCN(c2ncccn2)CC1", "outcome": "inactive"}
{"smiles": "NC(=O)c1cn(Cc2c(F)cccc2F)nn1", "outcome": "inactive"}
{"smiles": "CC(C(=O)O)c1ccc(CC2CCCC2=O)cc1", "note": "(configuration not stated)", "outcome": "inactive"}
{"smiles": "CC(=O)[C@@]1(O)CC[C@H]2[C@@H]3CCC4=CC(=O)CC[C@]4(C)[C@H]3CC[C@@]21C", "outcome": "inactive"}
{"smiles": "Cc1cccc(C)c1NC(=O)C(C)N", "note": "(configuration not stated)", "outcome": "inactive"}
{"smiles": "NC1=NCC2c3ccccc3Cc3ccccc3N12", "note": "(configuration not stated)", "outcome": "inactive"}
{"smiles": "CN(C)[C@@H]1C(=O)C(C(N)=O)=C(O)[C@@]2(O)C(=O)C3=C(O)c4c(O)ccc(Cl)c4[C@@H](O)[C@H]3C[C@@H]12", "outcome": "inactive"}
{"smiles": "CCCCOCCOCCOCc1cc2c(cc1CCC)OCO2", "outcome": "inactive"}
{"smiles": "CCCOc1ccccc1-c1nc2n[nH]nc2c(=O)[nH]1", "outcome": "inactive"}
{"smiles": "CCCN(CCC)CCc1cccc2c1CC(=O)N2", "outcome": "inactive"}
{"smiles": "Cc1scc2c1N(C(=O)CN1CCN(C)CC1)c1ccccc1NC2=O", "outcome": "inactive"}
{"smiles": "CCCCNc1c(C(=O)OCC)c(C)nc2c1cnn2CC", "outcome": "inactive"}
